In PubChem BioAssay AID1159580 (chemical genetic matrix, 2015):
Where “and” joins values, the source holds several entries; their conditions need not be identical. Identical values can stand only once. About 2,000 (36%) of roughly 5,500 compounds were called active. About 18% were inconclusive and are not listed. The list shows a part of the results. A number with no mark means an inactive call. Cut-off read from the data, not from the text of the source: active = normalized growth mostly below about 0.91 (no sharp cut-off); inconclusive = no clear call, values can overlap the other calls; inactive = mostly above about 0.92.

Test: chemical genetic growth profiling, strain panel (AID 1159580);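 note: tested at 20 µM; growth read once vehicle control cultures reached saturation at 30 °C; 1 = growth at the plate median or of vehicle wells; lower values mean less growth of the strain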
Conditions: S. cerevisiae deletion strains, growth OD

With `CCCCNc1ccc(C(=O)OCCN(C)C)cc1` the normalized growth (locus YAL013W, strain DEP1, hits give low values) was 1.01, the normalized growth (locus YAL021C, strain ccr4, hits give low values) was 0.978 and the normalized growth (locus YAL026C, strain drs2, hits give low values) was 1.02. It also gave a normalized growth (locus YAL030W, strain snc1, hits give low values) of 0.999, a normalized growth (locus YAL040C, strain CLN3, hits give low values) of 0.929 and a normalized growth (locus YBL061C, strain skt5, hits give low values) of 1.02. It also gave a normalized growth (locus YBR009C, strain hhf1, hits give low values) of 0.978, a normalized growth (locus YBR021W, strain FUR4, hits give low values) of 1.02 and a normalized growth (locus YBR023C, strain chs3, hits give low values) of 1.01. The normalized growth (locus YBR171W, strain sec66, hits give low values) was 1.02, the normalized growth (locus YBR229C, strain ROT2, hits give low values) was 1.01 and the normalized growth (locus YBR231C, strain swc5, hits give low values) was 1. For the same compound, the normalized growth (locus YBR279W, strain paf1, hits give low values) was 1.01, the normalized growth (locus YCL011C, strain gbp2, hits give low values) was 1.03 and the normalized growth (locus YCL016C, strain dcc1, hits give low values) was 1.02. For the same compound, the normalized growth (locus YCL029C, strain bik1, hits give low values) was 1.01, the normalized growth (locus YCL061C, strain MRC1 (second series), hits give low values) was 1.01 and the normalized growth (locus YCL069W, strain vba3, hits give low values) was 1.01. It also gave a normalized growth (locus YCR088W, strain abp1, hits give low values) of 1.01, a normalized growth (locus YDL005C, strain med2, hits give low values) of 1.01 and a normalized growth (locus YDL035C, strain GPR1, hits give low values) of 1.01. It also gave a normalized growth (locus YDL040C, strain nat1, hits give low values) of 1.01, a normalized growth (locus YDL074C, strain BRE1, hits give low values) of 1.02 and a normalized growth (locus YDL101C, strain DUN1, hits give low values) of 1.01. The normalized growth (locus YDL134C, strain PPH21, hits give low values) was 1.01, the normalized growth (locus YDL185W, strain tfp1, hits give low values) was 1.02 and the normalized growth (locus YDL192W, strain arf1, hits give low values) was 1.01. The normalized growth (locus YDR001C, strain nth1, hits give low values) was 1.01, the normalized growth (locus YDR069C, strain doa4, hits give low values) was 0.991 and the normalized growth (locus YDR101C, strain arx1, hits give low values) was 1.01. For the same compound, the normalized growth (locus YDR137W, strain rgp1, hits give low values) was 1.17 [resistant] (active), the normalized growth (locus YDR150W, strain NUM1, hits give low values) was 1.01 and the normalized growth (locus YDR159W, strain sac3, hits give low values) was 1.01. It also gave a normalized growth (locus YDR162C, strain NBP2, hits give low values) of 0.998, a normalized growth (locus YDR195W, strain ref2) of 0.952 and a normalized growth (locus YDR297W, strain sur2, hits give low values) of 1.02. It also gave a normalized growth (locus YDR318W, strain mcm21, hits give low values) of 1.02, a normalized growth (locus YDR334W, strain swr1, hits give low values) of 1.04 and a normalized growth (locus YDR335W, strain msn5, hits give low values) of 1.04. For the same compound, the normalized growth (locus YDR363W, strain ESC2, hits give low values) was 1.01, the normalized growth (locus YDR388W, hits give low values) was 1.02 and the normalized growth (locus YDR392W, strain spt3, hits give low values) was 1.09. It also gave a normalized growth (locus YDR502C, strain sam2, hits give low values) of 1, a normalized growth (locus YEL003W, strain gim4, hits give low values) of 1.01 and a normalized growth (locus YEL037C, strain rad23, hits give low values) of 1.02. The normalized growth (locus YEL061C, strain CIN8 (second series), hits give low values) was 1.02, the normalized growth (locus YEL061C, strain CIN8, hits give low values) was 1.01 and the normalized growth (locus YER002W, strain NOP16, hits give low values) was 0.995. The normalized growth (locus YER015W, strain faa2, hits give low values) was 1.01, the normalized growth (locus YER016W, strain bim1, hits give low values) was 1.02 and the normalized growth (locus YER110C, hits give low values) was 1.02. It also gave a normalized growth (locus YER111C, strain swi4, hits give low values) of 1.01, a normalized growth (locus YER155C, strain BEM2 (second series), hits give low values) of 0.95 and a normalized growth (locus YER155C, strain BEM2, hits give low values) of 0.999. It also gave a normalized growth (locus YER167W, strain BCK2, hits give low values) of 1.01, a normalized growth (locus YFR010W, strain ubp6, hits give low values) of 0.991 and a normalized growth (locus YGL078C, strain dbp3, hits give low values) of 1.02. The normalized growth (locus YGL086W, strain mad1, hits give low values) was 0.997, the normalized growth (locus YGL167C, strain pmr1, hits give low values) was 1.01 and the normalized growth (locus YGL173C, strain kem1, hits give low values) was 1. The normalized growth (locus YGL227W, strain vid30, hits give low values) was 1.01, the normalized growth (locus YGL240W, strain doc1, hits give low values) was 1.01 and the normalized growth (locus YGL248W, strain PDE1, hits give low values) was 0.998. For the same compound, the normalized growth (locus YGL253W, strain hxk2, hits give low values) was 1.03, the normalized growth (locus YGR078C, strain PAC10, hits give low values) was 1.01 and the normalized growth (locus YGR135W, strain pre9, hits give low values) was 1. It also gave a normalized growth (locus YGR229C, strain SMI1, hits give low values) of 1.03, a normalized growth (locus YGR252W, strain gcn5, hits give low values) of 0.915 and a normalized growth (locus YHR013C, strain ard1, hits give low values) of 0.993. The normalized growth (locus YHR027C, strain rpn1, hits give low values) was 1.01, the normalized growth (locus YHR030C, strain SLT2, hits give low values) was 1.01 and 0.96 and the normalized growth (locus YHR079C, strain IRE1 (second series), hits give low values) was 1.02. For the same compound, the normalized growth (locus YHR079C, strain IRE1, hits give low values) was 0.977, the normalized growth (locus YHR094C, strain hxt1, hits give low values) was 1.02 and the normalized growth (locus YHR129C, strain ARP1, hits give low values) was 1. The normalized growth (locus YHR142W, strain chs7, hits give low values) was 1.06, the normalized growth (locus YHR200W, strain rpn10, hits give low values) was 1.02 and the normalized growth (locus YIL066C, strain RNR3, hits give low values) was 1.01. The normalized growth (locus YIL073C, strain SPO22, hits give low values) was 1.04, the normalized growth (locus YIL125W, strain kgd1, hits give low values) was 1.02 and the normalized growth (locus YIR030C, strain dcg1, hits give low values) was 1.02. The normalized growth (locus YJL092W, strain hpr5, hits give low values) was 1.02, the normalized growth (locus YJL095W, strain BCK1 (second series), hits give low values) was 1.02 and the normalized growth (locus YJL095W, strain BCK1, hits give low values) was 0.991 and 0.961. For the same compound, the normalized growth (locus YJL115W, strain asf1, hits give low values) was 1.03, the normalized growth (locus YJL129C, strain trk1, hits give low values) was 1.01 and the normalized growth (locus YJL134W, strain LCB3, hits give low values) was 1. It also gave a normalized growth (locus YJL154C, strain vps35, hits give low values) of 1.01, a normalized growth (locus YJL164C, strain tpk1, hits give low values) of 0.996 and a normalized growth (locus YJL166W, strain qcr8, hits give low values) of 1.02. It also gave a normalized growth (locus YJL168C, strain set2, hits give low values) of 1.02, a normalized growth (locus YJL187C, strain SWE1 (second series), hits give low values) of 1.01 and a normalized growth (locus YJR043C, strain POL32, hits give low values) of 1.02. It also gave a normalized growth (locus YJR066W, strain TOR1, hits give low values) of 0.926.
